Experimental data reported in PubChem BioAssay (EPA / NIEHS).
Results filed as inconclusive are left out. Calls of active or inactive are those of the source. Rule for the calls, unless noted: active = hit-call score of the fitted dose curve at least 0.9, where 1 is the maximum; inconclusive = response in the unintended direction; inactive = score below 0.9.

Experiments:
[1] = target: human Peroxisome Proliferator-activated Receptor delta (PPARd), PPARD (gene 5467) (UniProt Q03181); assay: ATG_PPARd_TRANS: Attagene TRANS-FACTORIAL HepG2 Assay for human Peroxisome Proliferator-activated Receptor delta (PPARd) (AID 2283002)
Procedure, shortened: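 HepG2 cells transiently transfected with multiplexed GAL4-UAS reporter units and exogenous chimeric NR-Gal4 proteins; 24 h compound exposure. Reporter mRNA measured by RT-PCR, 6-FAM labelling, HpaI digestion and capillary electrophoresis; gain of signal versus DMSO.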

[2] = target: Peroxisome proliferator-activated receptor gamma (Homo sapiens) (UniProt P37231); assay: ATG_PPARg_TRANS: Attagene TRANS-FACTORIAL HepG2 Assay for human Peroxisome Proliferator-activated Receptor-gamma (PPARg) (AID 2283007)
Procedure, shortened: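 HepG2 cells transiently transfected with multiplexed GAL4-UAS reporter units and exogenous chimeric NR-Gal4 proteins; reporter mRNA quantified after 24 h compound exposure by RT-PCR, fluorescent labelling, HpaI digestion and capillary electrophoresis; gain-of-signal fitted versus DMSO baseline.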

[3] = target: Nuclear receptor subfamily 1 group I member 2 (Homo sapiens) (UniProt O75469); assay: ATG_PXR_TRANS: Attagene TRANS-FACTORIAL HepG2 Assay for human Pregnane X Receptor (PXR) (AID 2283008)
Procedure, shortened: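 Trans-factorial format: exogenous NR-Gal4 fusion activity, not endogenous factor, in transfected human HepG2 liver cells. After 24 h dosing, RNA isolated, reverse-transcribed, amplified and resolved by capillary electrophoresis; induction scored versus DMSO.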

[4] = target: Retinoic acid receptor alpha (Homo sapiens) (UniProt P10276); assay: ATG_RARa_TRANS: Attagene TRANS-FACTORIAL HepG2 Assay for human Retinoic Acid Receptor alpha (RARa) (AID 2283005)
Procedure, shortened: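 HepG2 cells transiently transfected with multiple reporter units expressing chimeric RARα-GAL4 fusion, with GAL4-UAS-driven reporters. After 24 h compound exposure, reporter mRNA induction quantified by RT-PCR and capillary electrophoresis with fluorescent labeling; gain-of-signal fitted relative to DMSO control.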

[5] = target: human Retinoic Acid Receptor gamma (RARg), RARG (gene 5916) (UniProt P13631); assay: ATG_RARg_TRANS: Attagene TRANS-FACTORIAL HepG2 Assay for human Retinoic Acid Receptor gamma (RARg) (AID 2283009)
Procedure, shortened: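 TRANS format measured activity of exogenous NR-GAL4 fusion (RARg) in transfected HepG2 liver cells after 24 h dosing. Induced reporter RNA was detected by RT-PCR/capillary electrophoresis fluorescence, analysed in the positive direction against DMSO.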

[6] = target: human RAR-related Orphan Receptor beta (RORb), RORB (gene 6096) (UniProt Q92753); assay: ATG_RORb_TRANS: Attagene TRANS-FACTORIAL HepG2 Assay for human RAR-related Orphan Receptor beta (RORb) (AID 2283010)
Procedure, shortened: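 Transfect HepG2 with multiple GAL4-UAS reporter transcription units; dose chemicals for 24 h; isolate RNA, reverse-transcribe and PCR-amplify reporter sequences; label, digest and resolve fragments by capillary electrophoresis; fit increases relative to DMSO.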

[7] = target: human Retinoic Acid Receptor beta (RARb), RARB (gene 5915) (UniProt P10826); assay: ATG_RARb_TRANS: Attagene TRANS-FACTORIAL HepG2 Assay for human Retinoic Acid Receptor beta (AID 2283004)
Procedure, shortened: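 HepG2, transient MRTU transfection, NR–Gal4 chimera, 24 h treatment; RT-PCR plus CE fluorescence detection of reporter mRNA; gain of signal vs DMSO.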

[8] = read-out: Intercellular Adhesion Molecule 1 (ICAM1), ICAM1 (gene 3383); assay: BSK_3C_ICAM1: BioMAP Diversity Plus: 3C Assay for Intercellular Adhesion Molecule 1 (ICAM1) Biomarker Activity (AID 2283003; active = hit-call score of the fitted dose curve at least 0.9, where 1 is the maximum; inactive = score below 0.9); settings: primary human endothelial cells (HUVEC); actives raise or lower the signal
Procedure, shortened: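 Chemicals are dosed onto primary human umbilical vein endothelium (3C system). After 24 h, ICAM-1 is measured by ELISA, and responses are fitted bidirectionally relative to DMSO.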

[9] = BSK_3C_Proliferation: Cell Proliferation Assessment in the BioMAP Diversity Plus: 3C Assay (AID 2283006; active = hit-call score of the fitted dose curve at least 0.9, where 1 is the maximum; inactive = score below 0.9); settings: primary human endothelial cells (HUVEC)
Procedure, shortened: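 Cells (human umbilical vein endothelial, sub-confluent) receive test chemical; after 48 h they are fixed in 10% trichloroacetic acid, stained with 0.1% SRB and read at 560 nm. Activity is referenced to DMSO, fitting increases and decreases.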

Chain of human Retinoic Acid Receptor gamma (RARg), RARG (gene 5916) (P13631 whole entry, looked up, the tested form may be a part): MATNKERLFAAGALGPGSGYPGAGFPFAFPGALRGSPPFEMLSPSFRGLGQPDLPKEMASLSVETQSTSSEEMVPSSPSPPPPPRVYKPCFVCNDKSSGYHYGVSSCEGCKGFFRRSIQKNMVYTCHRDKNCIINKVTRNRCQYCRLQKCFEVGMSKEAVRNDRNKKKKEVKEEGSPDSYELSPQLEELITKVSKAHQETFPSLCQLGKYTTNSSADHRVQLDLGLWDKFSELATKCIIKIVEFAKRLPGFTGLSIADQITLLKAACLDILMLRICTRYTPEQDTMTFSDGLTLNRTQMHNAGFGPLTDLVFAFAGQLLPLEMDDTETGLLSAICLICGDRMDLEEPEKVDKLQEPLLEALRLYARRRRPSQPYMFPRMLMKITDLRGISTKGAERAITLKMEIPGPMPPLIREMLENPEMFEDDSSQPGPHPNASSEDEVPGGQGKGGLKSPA
Chain of Peroxisome proliferator-activated receptor gamma (Homo sapiens) (P37231 whole entry, looked up, the tested form may be a part): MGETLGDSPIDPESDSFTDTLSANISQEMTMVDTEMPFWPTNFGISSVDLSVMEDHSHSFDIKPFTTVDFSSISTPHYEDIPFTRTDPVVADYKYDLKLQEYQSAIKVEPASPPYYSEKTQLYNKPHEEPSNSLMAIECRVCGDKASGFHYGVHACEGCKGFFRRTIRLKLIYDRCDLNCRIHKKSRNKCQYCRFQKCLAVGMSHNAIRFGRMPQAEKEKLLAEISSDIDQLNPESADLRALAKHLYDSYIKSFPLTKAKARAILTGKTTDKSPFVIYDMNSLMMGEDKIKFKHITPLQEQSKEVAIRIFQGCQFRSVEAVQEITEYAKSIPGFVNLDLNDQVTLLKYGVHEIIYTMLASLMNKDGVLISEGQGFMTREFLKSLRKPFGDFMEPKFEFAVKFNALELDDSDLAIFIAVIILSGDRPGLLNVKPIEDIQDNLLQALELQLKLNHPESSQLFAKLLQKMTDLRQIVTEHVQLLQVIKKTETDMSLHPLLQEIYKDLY
Chain of Nuclear receptor subfamily 1 group I member 2 (Homo sapiens) (O75469 whole entry, looked up, the tested form may be a part): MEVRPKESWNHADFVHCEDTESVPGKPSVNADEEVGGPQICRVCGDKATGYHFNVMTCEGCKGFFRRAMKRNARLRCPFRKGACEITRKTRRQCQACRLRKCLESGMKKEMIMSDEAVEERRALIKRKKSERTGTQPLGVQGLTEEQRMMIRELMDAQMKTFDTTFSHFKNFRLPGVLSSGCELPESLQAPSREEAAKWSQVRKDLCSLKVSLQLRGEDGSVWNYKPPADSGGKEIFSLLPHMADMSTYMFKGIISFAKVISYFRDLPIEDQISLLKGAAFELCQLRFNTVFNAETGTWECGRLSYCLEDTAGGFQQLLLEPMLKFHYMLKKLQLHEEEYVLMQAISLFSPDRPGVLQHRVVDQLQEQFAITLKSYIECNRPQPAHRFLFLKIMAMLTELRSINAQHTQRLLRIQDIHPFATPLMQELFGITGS
Chain of human Retinoic Acid Receptor beta (RARb), RARB (gene 5915) (P10826 whole entry, looked up, the tested form may be a part): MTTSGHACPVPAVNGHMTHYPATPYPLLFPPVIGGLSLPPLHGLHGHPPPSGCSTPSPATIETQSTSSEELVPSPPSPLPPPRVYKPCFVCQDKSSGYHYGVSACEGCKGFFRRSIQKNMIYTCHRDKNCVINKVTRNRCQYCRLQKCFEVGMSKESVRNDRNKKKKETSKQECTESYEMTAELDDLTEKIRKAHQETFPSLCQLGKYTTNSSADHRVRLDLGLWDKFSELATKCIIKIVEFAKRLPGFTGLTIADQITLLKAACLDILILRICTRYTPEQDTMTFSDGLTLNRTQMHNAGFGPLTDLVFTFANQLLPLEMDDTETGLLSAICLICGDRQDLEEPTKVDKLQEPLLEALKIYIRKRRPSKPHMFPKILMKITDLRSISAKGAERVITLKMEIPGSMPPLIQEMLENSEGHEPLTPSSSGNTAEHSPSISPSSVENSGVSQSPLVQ
Chain of human Peroxisome Proliferator-activated Receptor delta (PPARd), PPARD (gene 5467) (Q03181 whole entry, looked up, the tested form may be a part): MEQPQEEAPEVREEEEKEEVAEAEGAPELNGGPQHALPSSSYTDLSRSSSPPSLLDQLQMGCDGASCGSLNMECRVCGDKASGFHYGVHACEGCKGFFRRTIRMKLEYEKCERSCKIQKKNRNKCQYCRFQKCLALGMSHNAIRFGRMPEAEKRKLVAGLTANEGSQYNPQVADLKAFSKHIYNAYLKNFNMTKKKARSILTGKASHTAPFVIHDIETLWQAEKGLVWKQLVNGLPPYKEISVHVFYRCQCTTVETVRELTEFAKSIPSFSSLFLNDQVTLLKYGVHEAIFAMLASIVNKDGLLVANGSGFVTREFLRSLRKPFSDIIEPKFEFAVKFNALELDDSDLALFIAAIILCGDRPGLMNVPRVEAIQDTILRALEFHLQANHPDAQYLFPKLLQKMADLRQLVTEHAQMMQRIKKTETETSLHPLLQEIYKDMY
Chain of human RAR-related Orphan Receptor beta (RORb), RORB (gene 6096) (Q92753 whole entry, looked up, the tested form may be a part): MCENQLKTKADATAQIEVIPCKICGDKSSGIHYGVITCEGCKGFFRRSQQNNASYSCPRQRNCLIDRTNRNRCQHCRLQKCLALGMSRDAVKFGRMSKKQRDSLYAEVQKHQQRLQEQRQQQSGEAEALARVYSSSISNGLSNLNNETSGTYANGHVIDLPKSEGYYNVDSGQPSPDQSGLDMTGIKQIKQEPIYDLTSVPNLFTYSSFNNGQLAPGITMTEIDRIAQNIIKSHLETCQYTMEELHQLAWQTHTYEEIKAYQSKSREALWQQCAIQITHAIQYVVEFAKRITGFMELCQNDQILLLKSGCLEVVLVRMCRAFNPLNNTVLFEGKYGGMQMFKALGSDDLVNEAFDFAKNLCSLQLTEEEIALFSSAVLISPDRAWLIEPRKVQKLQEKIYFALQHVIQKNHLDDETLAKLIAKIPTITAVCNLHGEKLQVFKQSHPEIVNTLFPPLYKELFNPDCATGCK
Chain of Retinoic acid receptor alpha (Homo sapiens) (P10276 whole entry, looked up, the tested form may be a part): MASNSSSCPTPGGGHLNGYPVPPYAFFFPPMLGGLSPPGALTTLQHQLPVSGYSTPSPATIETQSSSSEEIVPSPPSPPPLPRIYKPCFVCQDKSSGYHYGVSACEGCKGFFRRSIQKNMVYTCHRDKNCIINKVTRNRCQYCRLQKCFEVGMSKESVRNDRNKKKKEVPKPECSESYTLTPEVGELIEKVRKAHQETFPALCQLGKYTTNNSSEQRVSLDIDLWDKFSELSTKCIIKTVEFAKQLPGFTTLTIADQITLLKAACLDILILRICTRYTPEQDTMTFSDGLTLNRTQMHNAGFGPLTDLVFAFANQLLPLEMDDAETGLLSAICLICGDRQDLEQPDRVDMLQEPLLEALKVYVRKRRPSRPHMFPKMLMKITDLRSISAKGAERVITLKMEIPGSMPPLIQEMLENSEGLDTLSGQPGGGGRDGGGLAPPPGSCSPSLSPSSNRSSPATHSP

With CCCCCCCCCCc1ccccc1 the outcome [1] was “inactive”, the outcome [2] was “inactive” and the outcome [3] was “inactive”.

For O=c1cc[nH]c(=S)[nH]1, the outcome [1] was “inactive”, the outcome [4] was “inactive” and the outcome [2] was “inactive”. For the same molecule, the outcome [3] was “inactive” and the outcome [5] was “inactive”.

With O=S(=O)(O)c1cc(S(=O)(=O)O)c2ccc3c(S(=O)(=O)O)cc(S(=O)(=O)O)c4ccc1c2c43 the outcome [1] was “inactive”, the outcome [4] was “inactive” and the outcome [5] was “inactive”. For the same molecule, the outcome [6] was “inactive”.

In the case of CC=C1CC2C=CC1C2 (stereo not given), the outcome [1] is reported as “inactive”, the AC50 [2] is reported as 25.9 µM (active) and the AC50 [3] is reported as 7.51 µM (active).

With CCCCCCCCCCCCCOP(=O)(O)O the outcome [1] was “inactive”, the AC50 [2] was 16.4 µM (active) and the outcome [3] was “inactive”. The outcome [5] was “inactive”.

In the case of O=C(C(Cl)Cl)N1CCOC12CCCCC2, the outcome [1] is reported as “inactive”, the outcome [2] is reported as “inactive” and the outcome [3] is reported as “inactive”. The outcome [5] was “inactive”.

For CCCOCCOCCOCCO, the outcome [1] was “inactive” and the outcome [3] was “inactive”.

With C=COCCCC the outcome [1] was “inactive” and the outcome [4] was “inactive”.

In the case of Nc1ccc(-c2ccc(F)cc2)cc1, the outcome [1] is reported as “inactive”, the outcome [2] is reported as “inactive” and the outcome [3] is reported as “inactive”.

In the case of C=C1C2CCC(C2)C1(C)C (stereo not given), the outcome [1] is reported as “inactive”, the outcome [4] is reported as “inactive” and the AC50 [3] is reported as 18.9 µM (active). For the same molecule, the outcome [5] was “inactive”.

With CCN(Cc1cccc(S(=O)(=O)O)c1)c1ccc(C(=C2C=CC(=[N+](CC)Cc3cccc(S(=O)(=O)[O-])c3)C=C2)c2ccccc2)cc1 the outcome [1] was “inactive”, the AC50 [2] was 31.1 µM (active) and the outcome [3] was “inactive”. For the same molecule, the outcome [6] was “inactive”.

In the case of CC(C)(C)C(=O)CCc1ccc(Cl)cc1, the outcome [1] is reported as “inactive”, the outcome [2] is reported as “inactive” and the outcome [3] is reported as “inactive”. The outcome [5] was “inactive”.

With O=C1c2ccccc2C(=O)C1c1nc2ccccc2c(Br)c1O the outcome [1] was “inactive”, the AC50 [2] was 11.5 µM (active) and the outcome [3] was “inactive”.

For O=c1c2ccccc2nnn1CCl, the outcome [1] was “inactive”, the outcome [4] was “inactive” and the outcome [2] was “inactive”. The AC50 [3] was 5.33 µM (active).

With O=C1Nc2ccccc2C1(c1ccc(O)cc1)c1ccc(O)cc1 the outcome [1] was “inactive”, the outcome [2] was “inactive” and the outcome [3] was “inactive”.

In the case of O=C(Oc1ccccc1)c1ccc2ccccc2c1O, the outcome [1] is reported as “inactive”, the AC50 [2] is reported as 15.9 µM (active) and the AC50 [3] is reported as 16.9 µM (active).

With Nc1ccc(Oc2ccc(N)c(N)c2)cc1 the outcome [1] was “inactive”, the AC50 [2] was 60.1 µM (active) and the outcome [3] was “inactive”. For the same molecule, the outcome [5] was “inactive”.

With Cc1cc(C)c(C)c(C)c1 the outcome [1] was “inactive”, the outcome [2] was “inactive” and the outcome [3] was “inactive”. The outcome [5] was “inactive” and the outcome [6] was “inactive”.

In the case of CC(=O)OC1C2(C)CCC(C2)C1(C)C (stereo not given), the outcome [1] is reported as “inactive”, the outcome [2] is reported as “inactive” and the outcome [3] is reported as “inactive”.

In the case of CC=CC(=O)N(CC)c1ccccc1C, the outcome [7] is reported as “inactive”, the outcome [2] is reported as “inactive” and the outcome [6] is reported as “inactive”.

In the case of C=C[Si](C)(C)O[Si](C)(C)C=C, the outcome [7] is reported as “inactive”, the outcome [4] is reported as “inactive” and the outcome [5] is reported as “inactive”. For the same molecule, the outcome [6] was “inactive”.

For CC(C)(C)c1ccc(-c2ccc(C(C)(C)C)cc2)cc1, the outcome [1] was “inactive”, the outcome [3] was “inactive” and the outcome [6] was “inactive”.

With CCCCC(CC)COCC1CO1 (stereo not given) the outcome [8] was “inactive”, the outcome [9] was “inactive” and the outcome [2] was “inactive”. The outcome [3] was “inactive”.

In the case of CC1(C)O[C@@H]2C[C@H]3[C@@H]4C[C@H](F)C5=CC(=O)C=C[C@]5(C)[C@@]4(F)[C@@H](O)C[C@]3(C)[C@]2(C(=O)CO)O1, the outcome [1] is reported as “inactive” and the outcome [3] is reported as “inactive”.

For OCCc1ccncc1, the outcome [7] was “inactive”, the outcome [4] was “inactive” and the outcome [2] was “inactive”.

In the case of O=S1(=O)OC(c2ccc(O)cc2)(c2ccc(O)cc2)c2ccccc21, the outcome [1] is reported as “inactive” and the outcome [3] is reported as “inactive”.

With CCCCCCCCc1ccc(Nc2ccc(CCCCCCCC)cc2)cc1 the outcome [8] was “inactive”, the outcome [7] was “inactive” and the outcome [4] was “inactive”. The outcome [9] was “inactive”, the outcome [2] was “inactive” and the AC50 [3] was 1.68 µM (active). The outcome [5] was “inactive”.

In the case of CCC(Cc1ccccc1)(C(=O)c1ccc(N2CCOCC2)cc1)N(C)C (stereo not given), the outcome [1] is reported as “inactive” and the AC50 [3] is reported as 2.42 µM (active).

In the case of Cc1cc(C)c(C)c(O)c1, the outcome [7] is reported as “inactive”, the outcome [2] is reported as “inactive” and the outcome [3] is reported as “inactive”.

In the case of O=S(=O)(O)c1ccc2cc(O)c(S(=O)(=O)O)cc2c1, the outcome [1] is reported as “inactive” and the outcome [3] is reported as “inactive”.

For COc1ccc(C(Cl)=C(c2ccc(OC)cc2)c2ccc(OC)cc2)cc1, the outcome [7] was “inactive”, the outcome [4] was “inactive” and the AC50 [3] was 3.67 µM (active). The outcome [5] was “inactive”.

With C=C1[C@H]2CC[C@@H]3[C@H]2C(C)(C)CCC[C@]13C the outcome [7] was “inactive”, the outcome [2] was “inactive” and the outcome [3] was “inactive”. For the same molecule, the outcome [5] was “inactive”.
